An excerpt weighted towards active compounds, which were near 6.6% of everything screened.
Mtb FBA inh: Mtb FBA enzyme inhibitors, primary screen, biochemical, fluorescence, strain H37Rv; inhibition, % at 1 µM; AID 588726, 2011; 2.3% of 360,000 active; purified M. tuberculosis FBA, fluorescence read-out; in the data active = inhibition above about 27%
Target sequence (P9WQA3 whole entry, looked up): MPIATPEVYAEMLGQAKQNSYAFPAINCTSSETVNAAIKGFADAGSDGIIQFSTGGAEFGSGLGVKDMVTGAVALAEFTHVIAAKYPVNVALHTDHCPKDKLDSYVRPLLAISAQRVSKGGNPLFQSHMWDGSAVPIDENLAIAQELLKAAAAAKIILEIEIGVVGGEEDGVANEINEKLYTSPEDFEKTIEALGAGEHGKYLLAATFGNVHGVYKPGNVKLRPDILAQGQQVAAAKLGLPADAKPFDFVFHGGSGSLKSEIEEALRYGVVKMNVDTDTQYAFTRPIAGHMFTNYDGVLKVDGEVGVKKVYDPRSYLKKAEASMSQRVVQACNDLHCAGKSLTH
BoNT-A LC inh2: BoNT/A light chain protease inhibitors, primary screen, biochemical, flow cytometry, MLPCN library; Botulinum neurotoxin type A light chain protease (Clostridium botulinum A str. ATCC 3502); multiplex microsphere protease substrate cleavage; inhibition, % at 10 µM; 0.17% of 360,000 active
Anthrax LF prot: Bacillus anthracis LF protease inhibitors, primary screen, biochemical, multiplex microsphere, MLPCN library. inhibition, % at 10 µM. 0.12% of 360,000 active. multiplex microsphere protease cleavage assay. Lethal factor (Bacillus anthracis), P15917
Bead autofluor: compound fluorescence in toxin protease inhibitor counterscreen. compound autofluorescence counterscreen, microsphere flow cytometry; hits give high values. fluorescence intensity (no concentration beside the values). 3.1% of 360,000 active. AID 624483; in the data active = fluorescence intensity above about 16000; inconclusive = no clear call, values can overlap the other calls
GDH-TPI inh: GDH-TPI coupling enzyme inhibitors, primary screen, artefact control for M. tuberculosis FBA inhibitor project, biochemical, absorbance, full deck; inhibition, % at 4.8 µM; 1.2% of 360,000 active; GDH-TPI coupled enzyme counterscreen, NADH absorbance; in the data active = inhibition above about 30%
BoNT-F LC inh: BoNT/F light chain protease inhibitors, primary screen, biochemical, flow cytometry, MLPCN library; Botulinum neurotoxin type F light chain protease (Clostridium botulinum); Multiplex microsphere protease cleavage assay; inhibition, % at 10 µM; 0.22% of 360,000 active; AID 588497, 2011; in the data active = inhibition above about 35%, passing the limit was not always enough; inconclusive = no clear call, values can overlap the other calls
Each line names hits and unclear results; the compound was inactive in the other large screens; ! = a repeat was not active. Rule as the data show it, unless noted: active = inhibition above about 30%; inconclusive = no clear call, values can overlap the other calls; inactive = below that.

O=C1NC[C@@H](CCCCN2CCN(CCc3ccc(O)cc3)C(=O)C2=O)N(Cc2ccccc2)C1=O	none (no result: Mtb FBA inh, GDH-TPI inh)
CCOC=C1C(=O)N(C(C)=O)c2cc(OC)c(OC)cc21	none
COc1ccc(CN2C(=O)C(CC(=O)NCC3CCCCC3)CC(C(=O)N(C(C)C)C(C)C)=C2C)cc1 (stereo unspecified)	none
Cc1c(Cl)cccc1NC(=O)COc1ccc(S(=O)(=O)N2CCOCC2)cc1	Bead autofluor 16522
O=C1c2ccccc2NC(c2cccc(O)c2)N1NS(=O)(=O)c1ccccc1 (stereo unspecified)	none
NC(CCc1ccccc1)c1csc(NC(=O)NCC2CCCCC2)n1 (stereo unspecified)	none
CCCCCCCCN1C(=O)[C@H](CC(=O)NCc2cccc(C(F)(F)F)c2)C[C@@]2(C(=O)OCC)CCCC=C12	none (no result: Mtb FBA inh, GDH-TPI inh)
COc1ccc(NC(=O)N2CCN(c3cccc(C(F)(F)F)c3)CC2)cc1OC	Bead autofluor 19995
OC1CCC2CN3CCc4c([nH]c5ccccc45)C3CC2C1 (stereo unspecified)	none
N#Cc1ccc(N)cc1OCCCN1CCCCC1	none
CCCCOC(=O)C1=C(C)Nc2ncnn2C1c1ccc(OC)c(OC)c1OC (stereo unspecified)	Bead autofluor 23980
O=C(NC1(C(F)(F)F)C(=O)Nc2c1c(=O)[nH]c(=O)n2-c1ccc(F)cc1)c1cccnc1 (stereo unspecified)	Bead autofluor 18307
N/C(=N\OC(=O)c1ccc(F)cc1)c1ccc(Br)cc1	none
Cc1cccc(C)c1-c1ccc(CN2C(CC(C)C)C(=O)N(Cc3cn(CCO)nn3)CCS2(=O)=O)cc1 (stereo unspecified)	none
CCOC(=O)NC(Nc1sc2c(c1C(N)=O)CCCC2)(C(=O)OCC)C(F)(F)F (stereo unspecified)	BoNT-A LC inh2 inconclusive, Bead autofluor 20183
COCCNC(=O)CSc1nc2cc(OC)c(OC)cc2c(=O)n1Cc1ccc(OC)cc1	BoNT-A LC inh2 inconclusive, Bead autofluor 22751
COc1ccc(NC(=O)Nc2c(C)n(-c3ccccc3)c(=O)n2C)cc1OC	none
COc1ccccc1OCC(=O)Nc1ccc(Cl)cc1C(=O)c1ccccc1	Bead autofluor 23660
Cn1c(=O)c2c(nc(NCCCN3CCOCC3)n2Cc2cccc(Cl)c2)n(C)c1=O	Bead autofluor 22276
CCOC(=O)N/N=C/c1ccc(N(CC)CC)cc1O	GDH-TPI inh 41.0
Cc1cc(OCC(=O)NC(Cc2ccc(Cl)cc2)C(=O)O)c2c3c(c(=O)oc2c1)CCC3 (stereo unspecified)	Mtb FBA inh 72
O=C(O)Cc1cccc(=O)c(O)c1C(=O)O	none
COc1cc(/C=C2\SC(N3CCCCC3)=NC2=O)cc(OC)c1OC	GDH-TPI inh 33
Cc1cccc(N2CN=c3s/c(=C\c4ccccn4)c(=O)n3C2)c1	GDH-TPI inh 64.1 (no result: BoNT-A LC inh2, Anthrax LF prot, Bead autofluor, BoNT-F LC inh)
CC1(C)Cc2c(sc3nc(-c4cccs4)n(N)c(=O)c23)CO1	BoNT-A LC inh2 inconclusive, Bead autofluor 21380
O=C1Nc2ccccc2N=C(c2ccccc2)C1N1CCOCC1 (stereo unspecified)	BoNT-A LC inh2 inconclusive, Bead autofluor 21946
COC(=O)c1ccc(CSc2nc3ccc(C)cc3[nH]2)o1	none
Cc1ccccc1SCC(=O)NC1CCOC1=O (stereo unspecified)	Bead autofluor 22927
COc1ccccc1N1CCN(Cc2c(F)cccc2Cl)CC1	Bead autofluor 21264
CCOC(=O)n1c(=O)oc2cc(S(=O)(=O)N3CCCCC3)ccc21	Bead autofluor 23136
CCn1cc(CCCC(=O)NCc2ccc(OC)cc2)c2ccccc21	none
Cc1cccc(CCN=c2c([N+](=O)[O-])nn(-c3ccccc3)n2O)c1	none
CNc1cncc(-c2cnn(CC(C)C)c2)n1	Mtb FBA inh active
Cc1ccc(S(=O)(=O)Cn2cnnn2)cc1	Bead autofluor 24828
O=C(CC[C@H]1O[C@@H](n2cnc3c(NC(=O)c4ccccc4)ncnc32)[C@H](O)[C@@H]1O)NCCc1cc2ccccc2[nH]1	none (no result: GDH-TPI inh)
Cc1nc(NC(=O)c2cc3ccccc3o2)sc1C	GDH-TPI inh 31
CCOC(=O)C1CCN(Cc2c(O)ccc3ccccc23)CC1	BoNT-A LC inh2 inconclusive, Bead autofluor 19910
Cc1cc(C)c(NC(=O)COC(=O)CCc2ccc(S(=O)(=O)N3CCCCC3)cc2)c(C)c1	none
COCCCn1c(SCc2ccc(OC)cc2)nc2cc(OC)c(OC)cc2c1=N	Bead autofluor 23040
CCOc1cc(/C=N\NC(=O)c2c(C)nc3ccccn23)ccc1O	GDH-TPI inh 48
CCN(CC)c1ccc(C(=O)N/N=C(\C)c2cccnc2)cc1	none
Cc1ccc(-c2cc(C(=O)n3cnc4ccccc43)c3ccccc3n2)cc1C	Mtb FBA inh 50
O=P(Nc1cccnc1)(Oc1ccccc1Cl)Oc1ccccc1Cl	Anthrax LF prot 30, BoNT-F LC inh 86
COCC1CCCN(C(=O)c2ccc3oc(Cc4ccc(Cl)cc4)nc3c2)C1 (stereo unspecified)	none
Cc1c(C)c2ccc(OCC(=O)Nc3ccccn3)cc2oc1=O	none
Cc1c(C)c2c(OCC(=O)NCC(=O)NCC(=O)O)cc3c(c2oc1=O)CCC(C)(C)O3	Mtb FBA inh active
CCOC(=O)C1CCN(C(=O)c2cc3c(=O)n4ccccc4nc3s2)CC1	Mtb FBA inh 159
COc1ccc2c(C)cc(=O)[nH]c2c1	none
Cc1ccc(-c2c(NC(=O)c3ccco3)oc3ccccc3c2=O)cc1	none
Cn1cc(/C=N/NC(N)=S)c2ccccc21	GDH-TPI inh 37
Cc1nc2ccccn2c1C(=O)N/N=C/c1cc(C)n(-c2ccc(Cl)cc2)c1C	GDH-TPI inh 36
COc1ccc2[nH]c(=O)c(CN(Cc3cccnc3)C(=O)Nc3ccccc3)cc2c1	Bead autofluor 23007
CCOC(=O)C(=O)Nc1ccccc1C(=O)Nc1ccc(OC)cc1	Bead autofluor 19641
CN(c1ccc(-c2csc(NC(=O)CCCc3nc4ccccc4c(=O)[nH]3)n2)cc1)S(C)(=O)=O	none
Cc1cc(OC(=O)N(C)C)nc2c1c(C)nn2C	none
Cc1cccc(NC(=O)CN(c2ccc(F)cc2)S(C)(=O)=O)c1	none
CCOC(=O)c1cnn(-c2nc(-c3ccccc3)cs2)c1C(F)(F)F	none
CC(C)(C)c1nnc2cccc(Cl)n12	none
CCOC(=O)Cn1c(CN2CCN(C(c3ccccc3)c3ccccc3)CC2)nc2c1c(=O)n(C)c(=O)n2C	none
CCOC(=O)c1nnc2cc(C)nn2c1C	none (no result: BoNT-A LC inh2, Anthrax LF prot, Bead autofluor, BoNT-F LC inh)

Bioassay records from PubChem.
